# Laboratory results published in PubChem BioAssay AID651571 (The Scripps Research Institute Molecular Screening Center, 2012).
# The whole screen tested about 1,500 compounds, of which about 1,300 (87%) were called active. Cut-off read from the data, not from the text of the source: active = inhibition above about 9%; inactive = the rest. So high a share suggests a set chosen from earlier hits. Only a sample is shown.
# Experiment: binders of anti-gp120 antibody PG9, confirmation, biochemical, TR-FRET (AID 651571)
# Settings: TR-FRET PG9 antibody binding, at 6.7 µM, hits give high values
row,Structure (SMILES),inhibition
1,N#CC1=C(N)Oc2c(c(=O)oc3ccccc23)C1c1ccccc1OC(=O)c1cccs1 (configuration not stated),20.4% (active)
2,CCN(CC)C(=O)c1ccc(NC(=O)c2sccc2-c2ccccc2)cc1,16.6% (active)
